Assay outcomes as filed in PubChem BioAssay.
The list is not random: actives were taken first. Their share in the collection is about 3.5%.
TEAD-YAP block = TEAD-YAP interaction inhibition | inhibition, % at 9.12 µM | HEK-TIYL cells, TEAD-Gal4/YAP UAS-luciferase luminescence | hit rate 1.4% among 640,000; in the data active = inhibition above about 32%;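 note: 0% = median of test compound wells and 100% = reference inhibitor wells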
MITF inh = inhibitors of human MITF. hit rate 0.91% among 650,000. O75030. inhibition, % at 2.6 µM. AlphaScreen MITF homodimerization, bead proximity signal; in the data active = inhibition above about 50%;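 note: 0% = vehicle wells with protein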
Target sequence (O75030 whole entry, looked up): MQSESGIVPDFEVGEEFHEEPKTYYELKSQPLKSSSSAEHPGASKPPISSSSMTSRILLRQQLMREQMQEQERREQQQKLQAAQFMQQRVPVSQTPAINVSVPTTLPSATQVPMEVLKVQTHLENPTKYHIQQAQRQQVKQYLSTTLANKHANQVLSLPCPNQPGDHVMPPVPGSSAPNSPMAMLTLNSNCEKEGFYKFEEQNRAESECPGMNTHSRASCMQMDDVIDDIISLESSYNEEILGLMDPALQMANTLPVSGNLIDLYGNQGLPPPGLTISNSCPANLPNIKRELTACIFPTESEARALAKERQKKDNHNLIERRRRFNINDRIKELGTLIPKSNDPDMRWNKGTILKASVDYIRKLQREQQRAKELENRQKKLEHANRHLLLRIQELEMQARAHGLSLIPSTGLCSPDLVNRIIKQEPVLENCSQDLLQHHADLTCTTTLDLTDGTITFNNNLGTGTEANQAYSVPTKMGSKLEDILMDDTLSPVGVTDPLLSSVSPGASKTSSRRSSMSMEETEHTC
FBW7 act = human FBW7 E3 ligase activation, primary screen; AlphaScreen FBW7–phospho-cyclin E peptide binding, activator screen; hit rate 0.13% among 650,000; normalized activity (activation), % at 26.1 µM; AID 1259310; Q969H0; in the data active = normalized activity above about 1.9%;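 note: purified mutant Fbw7 with reduced substrate affinity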
GPR151 activ = human GPR151 activation | Q8TDV0 | PathHunter beta-arrestin GPR151 cells, luminescence | activation, % at 11.2 µM | hit rate 1% among 650,000; in the data active = activation above about 4.9%;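 note: 0% = median of compound wells and 100% = cells with positive control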
The depositor's hits bear a star.

SMILES	TEAD-YAP block	MITF inh	FBW7 act	GPR151 activ
CN(Cc1ccccc1)S(=O)(=O)c1cc(C(=O)Nc2ccc(F)c(F)c2)ccc1F	44*	-6	0	4
CCOC(=O)N1CCN(c2c(NC3CCCC(C)C3C)c(=O)c2=O)CC1 (stereo unspecified)	-2	2	0	2
COC(=O)c1cc(-c2ccc(OC)cc2)no1	-5	-3	1.9*	3
O=C1CCC(CCNCCOc2ccc(F)cc2)N1CC1(c2ccccc2)CCOCC1 (stereo unspecified)	4	-18	0	1
OCc1nc2ccc(-c3ccc4nc(CO)[nH]c4c3)cc2[nH]1	58*	15	0	-6
CCOc1ccccc1OCCCNC(C)(C)C	-4	30	0	2
COc1cccc(CC(=O)N2CCC(Cn3nc(C)cc3C)CC2)c1	9	-1	0	1
O=C(NCCc1ccccc1)C1C2C3CCC(C3)C12 (stereo unspecified)	58*	-5	0	-4
CCn1c(C)nc2cc(C(=O)N/N=C/c3ccc(O)c(O)c3O)ccc21	-2	75*	-1	-2
CSc1ccc(Cl)c(C(=O)Nc2ccc(Br)cn2)c1	35*	-6	0	1
CCC(C)NC(=O)c1[nH]c(C)c(C(=O)OC)c1C (stereo unspecified)	-3	-8	0	-1
CC(=O)Nc1ccc(/C=N/NC(=O)CNS(=O)(=O)c2ccccc2)cc1	12	15	0	1
CCOC(=O)c1[nH]c(C)c(C(=O)c2ccc(Cl)cc2)c1C	40*	13	0	2
CCCCOc1ccc(C(=O)N/C(=C/C=C/c2ccccc2)C(=O)NCCCO)cc1	-16	-4	0	0
CCOc1cc(C(N)=O)cc(I)c1OCC	16	-1	0	0
COc1ccccc1-n1c(SCC(=O)Nc2cccc(F)c2)nnc1-c1cccnc1	46*	4	0	-1
CCc1nc2ccc(C(=O)NC3CCCC(C)C3C)cc2nc1CC (stereo unspecified)	1	0	0	2
COC(=O)c1cc2c(cc1NC(=O)c1cccc3c1SCCC3=O)OCO2	51*	-1	0	0
CN1CCN(c2ncnc3c2oc2ccccc23)CC1	-12	-4	0	0
CCN(CC)C(=O)c1ccc2nc(NC(=O)c3ccc(OC(C)=O)cc3)sc2c1	78*	10	2.0*	-8
COc1ccc(C(=O)N2CCN(Cc3cc(OC)c(O)c(OC)c3)CC2)cc1	5	26	0	-1
CCOc1cc(C2Nc3ccc(C(=O)c4ccccc4)cc3NC3=C2C(=O)CC(C)(C)C3)ccc1O (stereo unspecified)	45*	4	0	-1
O=C(c1ccc([N+](=O)[O-])cc1)N1CCSC1c1ccc([N+](=O)[O-])cc1 (stereo unspecified)	-3	12	0	2
O=C(N/N=C/c1ccc(F)cc1)c1cccnc1	-1	19	0	1
Cc1cc(S(=O)(=O)O)c(C(C)C)cc1N	8	22	4.1*	-1
SMILES	TEAD-YAP block	MITF inh	FBW7 act	GPR151 activ
Oc1cccc(/C=N/NC(=S)Nc2cccnc2)c1O	40*	112*	-1	-2
Cc1cc(Nc2cc(Nc3ccccc3C(N)=O)ccn2)ccc1N1CCOCC1	34*	17	0	2
Nc1nc(NCc2cccc(C(F)(F)F)c2)cc(Nc2cnccn2)n1	56*	4	1	-1
CCOc1ccccc1OCC(=O)N/N=C/c1ccccc1O	59*	-6	-2	0
Oc1c(C(c2ccc(Br)cc2)N2CCOCC2)ccc2cccnc12 (stereo unspecified)	73*	9	0	0
CC(C)(C)c1ccc(/C=C/C(=O)Nc2ccccn2)cc1	70*	-7	0	-2
CC(C)C(Sc1ncnc2ccccc12)C(=O)NC(N)=O (stereo unspecified)	10	14	0	-2
CCN(CC)CCn1c2ccccc2n2cc(-c3ccc(Cl)cc3)nc12	4	-17	4.3*	0
COC(=O)c1ccc(NC(=O)c2cc(OC(C)=O)cc(OC(C)=O)c2)cc1	45*	2	0	1
COc1cc(C)nc(N2CCN(C(=O)c3ccco3)CC2)n1	-2	-1	0	1
CC1CCCCN1CC(=O)Nc1ccccc1C(N)=O (stereo unspecified)	-1	-12	0	2
CCOC(=O)c1[nH]c(C)c(C(=O)N2CCc3ccccc32)c1C	49*	-4	0	0
CCC(C)(C)c1ccc(OCC(=O)Nc2cccc(C(=O)O)c2)cc1	38*	-35	0	-2
Nc1nc(N)nc(CCCn2c(-c3nonc3N)nc3ccccc32)n1	57*	12	0	0
COc1ccc(Oc2ccc(NC(=O)CCCC(=O)O)cc2)cc1	7	11	0	0
COc1ccc(Cl)cc1NC(=O)c1c(NCc2cccs2)sc2c1CCC2	9	6	0	0
COc1cccc(C2=CC(c3cc(Br)ccc3F)n3nnnc3N2)c1 (stereo unspecified)	46*	4	0	2
COc1ccc(-c2nsc3c(N4CCCC4)ncnc23)cc1	65*	-16	0	1
O=C(N/N=C/c1ccccc1O)/C(=C\c1cccs1)NC(=O)c1ccccc1	14	-42	0	1
OC(CN1C2=NCCN2c2ccccc21)c1ccc2c(c1)OCO2 (stereo unspecified)	55*	0	0	0
CSc1ccc(CN2CCCC(CNC(=O)c3cccnc3)C2)cc1 (stereo unspecified)	-5	-3	0	-1
COc1cc(/C=C(\C#N)C(=O)c2ccc(O)c(O)c2)cc(I)c1O	-1	85*	0	-1
COc1cc(NC(=O)c2cccc(-n3cc(Nc4nc5ccccc5[nH]4)cn3)c2)cc(OC)c1OC	34*	8	0	1
COc1ccc(C(=O)N2CCN(C)CC2)cc1[N+](=O)[O-]	-3	7	0	1
Clc1ccccc1CN1c2ccccc2N(Cc2ccccc2Cl)C1c1ccccc1Cl	81*	6	1	1
Cc1cccc(-n2c(C)c(C)n3c4c(=O)n(CC(N)=O)c(=O)n(C)c4nc23)c1	-8	4	0	0
Cc1cccc(C)c1OCC(=O)Nn1c(=O)[nH]c2ccccc2c1=O	4	10	0	2
CCCC(=O)Nc1ccccc1NC(=O)COc1ccccc1C	2	-1	0	1
Oc1ccc(/C=N/NC(=S)Nc2cccnc2)c(O)c1O	-6	84*	-1	-1
COc1ccc(CN2CCN(Cc3ccccn3)CC2)cc1	-3	43	0	1
